Results as given in the supplement of paper PMC5662767.

Each molecule was assayed on Drosophila S2 cl14 SmoIP sensor cells (assay: normalized SmoIP GFP fluorescence (untreated unstimulated = 0%, untreated Hh-stimulated = 100%); higher = more Smo activation sensor fluorescence). Settings: stimulation: mock conditioned medium (-Hh); compound concentration: 2 uM; 24 h.
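Note: flow cytometry read-out as median GFP intensity of gated cells, compounds added 30 min before Hh-conditioned or mock medium, mock-treated cells serving as unstimulated baseline.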

Going from O=C(C[S+]([O-])Cc1ccco1)NC/C=C\COc1cc(CN2CCCCC2)ccn1 (stereo not given) [lafutidine] to O=C(NCCN1CCOCC1)c1ccc(Cl)cc1 [moclobemide], the “normalized SmoIP GFP fluorescence” value rises from -9.85% to -3.05%.

Compared with C[C@]1(O)C[C@@H](c2nc(-c3ccc4ccc(-c5ccccc5)nc4c3)c3c(N)nccn32)C1, CC(C)c1cc(-c2ccc(F)c3ccccc23)nc(N)n1 is higher in “normalized SmoIP GFP fluorescence” value: -11% for the first, -7.78% for the second.

Cc1ccc2nc(NCCN)c3ncc(C)n3c2c1 was tested, and the “normalized SmoIP GFP fluorescence” value was -9.4%.
